Experimental data published in the supplement of paper PMC12669032.
Values without a mark were called inactive.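 Rule for the calls: active = AUC reduced over 20% with Padj below 0.05 in at least 2 of 3 replicates; inactive = otherwise.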

What follows are compounds tested on Parabacteroides merdae (assay: growth AUC relative to DMSO control (median of replicates) (fraction); higher = more growth (less inhibition), active = hit call of the paper). Details: 20 µM; 24 h.
Method in brief: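 OD600 was recorded every hour for 24 h in anaerobic monocultures of gut bacteria kept at 37 °C in mGAM, seeded at OD600 0.05 and given 20 µM compound in 1% DMSO. The area under each growth curve was scaled to the plate median of solvent-only wells, or to row and column medians for the industrial chemical plate. Before this step, the minimum OD was set to 0. Reported values are medians of three biological replicates run on separate days.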

Structure (SMILES)	growth AUC
Cc1cccc(C)c1N	0.999
C=CCOC(=O)C(C)(C)OC(=O)c1cc(-n2c(=O)cc(C(F)(F)F)n(C)c2=O)ccc1Cl	0.962
CCOP(=O)(NC(C)C)Oc1ccc(S(C)(=O)=O)c(C)c1 (configuration not stated)	1.04
Cc1cc(OC(=O)N(C)C)nn1C(=O)N(C)C	0.966
CCCCCCCCSC(=O)Oc1cc(Cl)nnc1-c1ccccc1	0.967
CC1(C(=O)Nc2ccc(O)c(Cl)c2Cl)CCCCC1	0.993
CC(Oc1ccc(Oc2ccc(Cl)cc2Cl)cc1)C(=O)O (racemic)	0.956
C[Si](Cn1cncn1)(c1ccc(F)cc1)c1ccc(F)cc1	0.964
CN(C)C1CSSSC1.O=C(O)C(=O)O	1.02
COP(=S)(OC)SCn1nnc2ccccc2c1=O	0.944
CCSC(=O)N1CCCCCC1	1
O=C(O)c1c(Cl)ccc2cc(Cl)cnc12	0.987
CCCSP(=S)(OCC)Oc1ccc(SC)cc1 (configuration not stated)	0.996
Cc1cc(C(F)(C(F)(F)F)C(F)(F)F)ccc1NC(=O)c1cccc(I)c1C(=O)NC(C)(C)CS(C)(=O)=O	0.99
Cc1cc(Cl)ccc1O	1.04
COc1cc(OC)nc(NC(=O)NS(=O)(=O)c2ncccc2C(=O)N(C)C)n1	0.988
Cc1cccc2sc3nncn3c12	1
